Measured values: PubChem BioAssay (NCI)
Values joined by “and” are separate entries in the source; they are usually repeats but may differ in a detail not shown here. Equal values may be shown once. This is part of a sample that, as a whole, favours compounds with a hit. Of some 83,000 tested, about 20% had one in any assay.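 Activity criterion: percent growth below 10, measured after cells in 96-well plates were exposed to a single compound concentration for 48 hours.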 Active and inactive are the calls of the source.

System: MDA-MB-468 breast
Test: NCI-60 one-dose screen, 48 h (100 = growth as untreated, 0 = no growth, -100 = all killed)
Settings: 10 µM unless noted

| Compound | growth |
| --- | --- |
| Nc1nonc1-c1nc2ccccc2n1Cc1ccc(F)cc1 | 23.6% (inactive) |
| C=CCn1c(SCC(=O)Nc2cccc(C(=O)/C=C/c3ccc(OC)c(OC)c3)c2)nc2ccccc2c1=O | 80.9% (inactive) |
| Cc1cc(-c2ccc(NS(=O)(=O)c3ccccc3)c(C)c2)ccc1NS(=O)(=O)c1ccccc1 | 80.4% (inactive) and 101% (inactive) |
| C[C@H]1[C@H]2[C@H]3CC[C@@H]4[C@@]5(C)C/C(=C/c6ccco6)C(=O)C(C)(C)[C@@H]5CC[C@@]4(C)[C@]3(C)CC[C@]23CO[C@]1(C)[C@@H](C(=O)/C=C\c1ccco1)C3 | 76.3% (inactive) |
| Cc1cc(C)c2c(n1)sc1c(Nc3ccc(Cl)cc3Cl)ncnc12 | 16.9% (inactive) |
| COc1ccc(NCc2cn(-c3ccc(C(=O)O)cc3)nc2-c2cc(C(F)(F)F)cc(C(F)(F)F)c2)cc1 | 112% (inactive) |
| CCOC(=O)C1=C(C(=O)c2ccccc2)C(c2cccc([N+](=O)[O-])c2)C(C(=O)c2ccccc2)=C(C(=O)OCC)N1 | 83.2% (inactive) |
| Cc1cccc2c1C[C@@]1(C2=O)C(c2ccc(C(C)(C)C)cc2)=NOS1=O (stereo not given in full) | 88.2% (inactive) |
| CC(C)CCSc1nc(N)nc2nc[nH]c12 | 103% (inactive) |
| O=C(Nc1ccc(Cl)cc1)c1cc2c(cc1O)[nH]c1ccccc12 | -17.6% (active) |
| Clc1ccc2oc3c(NCCCn4ccnc4)c4ccccc4nc3c2c1 | 51.6% (inactive) |
| Nc1cccc2c1C(=O)c1cccc(NC(=O)c3ccccc3)c1C2=O | 10.6% (inactive) |
| CCOC(=O)CNC(=O)Nc1ccc(Oc2ccc(NC(=O)NCC(=O)OCC)cc2)cc1 | 99.5% (inactive) |
| c1ccc(CO[C@H]2CO[C@H]3[C@@H]2OC[C@H]3OCc2ccccc2)cc1 | 112% (inactive) |
| O=C(Nc1cnc(Nc2ccc(N3CCOCC3)nc2)nc1Oc1ccc(C(F)(F)F)cc1)c1ccncc1 | 103% (inactive) |
| C=CCOc1ccc2c(c1)CC=C1[C@@H]2CC[C@]2(C)C(=O)/C(=N/O)C[C@@H]12 | 55.7% (inactive) |
| COc1ccc(C(=O)/C=C/c2cc(C(=O)c3cc(OC)c(OC)c(OC)c3)ccc2OC)cc1 | 47.2% (inactive) |
| N#C/C(=C\c1ccc(-c2ccc(Cl)cc2)o1)C(=O)Nc1ncc(Cc2ccc(Cl)cc2)s1 | 77.9% (inactive) |
| Cn1ncc2c(Nc3ccccc3Cl)nc(Cl)nc21 | 97.1% (inactive) |
| CCCCCCCC/C=C/CCCCCCCC1=NC(C)(C)CN1CC(C)O (stereo not given) | 46.7% (inactive) |

| Compound | growth |
| --- | --- |
| CCNNC(=O)[C@@H]1[C@H](c2cc(OC)c(OC)c(OC)c2)c2cc3c(cc2[C@H](O)[C@H]1CO)OCO3 | 7.05% (active) |
| COc1cc2cc(OC(C)=O)c3cc4c(cc3c2c(OC)c1OC)OCO4 | 96.4% (inactive) |
| CCSc1oc(-c2ccccc2)nc1[P+](c1ccccc1)(c1ccccc1)c1ccccc1 | -37.6% (active) |
| CCN(CC)CCCC(C)Nc1nc(-c2ccc(OC)cc2)nc2cc(Cl)ccc12 (stereo not given) | 34.8% (inactive) |
| C/C(=C\CCc1ccoc1)CC/C=C(\C)CCCN1CCC(CO)CC1 | 14.5% (inactive) |
| COc1cccc(-c2nn(C)c3sc(C(=O)NCCN4CCN(c5ccccc5F)CC4)cc23)c1 | 45.9% (inactive) |
| C[C@@]1(CCC#N)[C@H]2CC[C@@H]3[C@H]4[C@H](C(=O)/C=C/c5cccnc5)CC[C@]4(C#N)CC[C@@]3(C)[C@]2(C)CC[C@H]1C(=O)/C=C/c1cccnc1 | 57.9% (inactive) |
| C=C(c1ccc(OC)c(/C=C/C(=O)c2ccc3c(c2)OCO3)c1)c1cc(OC)c(OC)c(OC)c1 | 37.4% (inactive) |
| O=[N+]([O-])c1c(S(=O)(=O)O)cc2cc(S(=O)(=O)O)ccc2c1[N+](=O)[O-] | 111% (inactive) |
| CCCCOc1ccc(/C=C2/SC(N3CCCC3)=NC2=O)cc1 | 93.1% (inactive) |
| CC(=O)OC[C@H]1O[C@@H](n2c(=O)cc(N)[nH]c2=O)C(OC(C)=O)[C@@H]1OC(C)=O (stereo not given in full) | 98.8% (inactive) |
| CO[C@@H](C(=O)N1Cc2[nH]nc(NC(=O)c3ccc(N4CCN(C)CC4)cc3)c2C1)c1ccccc1 | 50.7% (inactive) |
| C=C(C)[C@@H]1CC[C@]2(CO)CC[C@]3(C)[C@H](CC[C@@H]4[C@@]5(C)CCC(NCCc6ccc(O)cc6)C(C)(C)[C@@H]5CC[C@]43C)[C@@H]12 (stereo not given in full) | -91.7% (active) |
| Fc1cccc(F)c1C#Cc1ccc2cccnc2c1 | 36.5% (inactive) |
| c1ccc(Cc2cccc[n+]2C(c2ccccc2)c2ccccc2)cc1 | -6.43% (active) |
| Cc1ccc2c(NCCCN(C)C)c3c(C)nn(C)c3nc2c1 | 22.1% (inactive) |
| Cc1cc2ccccc2c(O)c1C#N | 117% (inactive) |
| CCOC(=O)/C(C#N)=C\c1c[nH]c2ccccc12 | 97.4% (inactive) |
| CCC1=Cc2c(OC)cccc2OC12C=Cc1c(OC)cccc1O2 (stereo not given) | 54% (inactive) |
| COc1cc2c3c(c4c5ccccc5[nH]c4c2c(OC)c1OC)C(=O)N(CCN1CCCCC1)C3=O | 63.7% (inactive) |
